Source: PubChem BioAssay AID1159580 (chemical genetic matrix, 2015)
Among all 5,500 compounds or so, about 2,000 (36%) were called active. Not shown: some 18% with an inconclusive outcome. No stated cut-off is given here; in the data, active means normalized growth mostly below about 0.91 (no sharp cut-off); inconclusive means no clear call, values can overlap the other calls; inactive means mostly above about 0.92. The list shows a part of the results.

Assay: chemical genetic growth profiling, strain panel (AID 1159580);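 further: tested at 20 µM; growth read once vehicle control cultures reached saturation at 30 °C; 1 = growth at the plate median or of vehicle wells; lower values mean less growth of the strain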
Details: S. cerevisiae deletion strains, growth OD

Measured: normalized growth

CN(C)CCCO[C@@H]1[C@H]2OC(C)(C)O[C@H]2O[C@@H]1C(O)CO (some centres not stated)
inactive: locus YAL040C, strain CLN3, hits give low values 1 | locus YCL061C, strain MRC1 (second series), hits give low values 1 | locus YDR150W, strain NUM1, hits give low values 1 | locus YDR363W, strain ESC2, hits give low values 1 | locus YER002W, strain NOP16, hits give low values 1.02 | locus YGR078C, strain PAC10, hits give low values 1.01 | locus YJR075W, strain HOC1, hits give low values 1.01 | locus YNL175C, strain NOP13, hits give low values 1.01 | locus YNL197C, strain WHI3, hits give low values 1.03 | locus YNL224C, strain SQS1, hits give low values 1 | locus YOR083W, strain WHI5 (second series), hits give low values 1.01 | locus YPL241C, strain CIN2, hits give low values 1.01
